Assay outcomes as filed in PubChem BioAssay.
This is a sample that favours compounds with a hit; in the whole collection about 12% have one here.
Sfp inh = Sfp phosphopantetheinyl transferase inhibition | Q9F4F7 | Potency, µM, hits mostly inhibitors | 310,000 compounds, 3.5% hits | Biochemical Sfp PPTase activity, qHTS;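 further: the enzyme is Sfp with the accession as filed and its product quenches rhodamine fluorescence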
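With Hepes-Na pH 7.6 buffer containing 10 mM MgCl2, Sfp (15 nM) modified BHQ-2-YbbR (12.5 uM) using rhodamine-CoA (5 uM). Two reads 30 minutes apart at 525/598 nm yielded each well's rate.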
JMJD2A Tudor = blocks the human JMJD2A Tudor domain. AlphaScreen JMJD2A-Tudor / H3K4me3 peptide binding. Potency, µM (doses to about 114 µM), most hits filed as inhibitors. 390,000 compounds, 4.4% hits; further: nearly all actives have a fitted effect of over 50% in size
BAZ2B inh = BAZ2B (human) inhibition. Potency, µM (series often up to 114 µM), most hits filed as inhibitors. 360,000 compounds, 4.4% hits. AlphaScreen BAZ2B-H3K14Ac peptide displacement; further: nearly all actives have a fitted effect of over 60% in size
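Multi-concentration screen (max 110 uM) measuring displacement of acetylated histone H3 peptide from BAZ2B by AlphaScreen, using 50 nM protein, 50 nM peptide and 10 ug/mL streptavidin donor plus Ni-chelate acceptor beads.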
HP1b binding inh = blocks HP1-beta chromodomain binding to methylated histone tails. P83916. 390,000 compounds, 0.56% hits. AID 540317. Potency, µM (highest dose often 114 µM), most hits filed as inhibitors. AlphaScreen HP1-beta / biotin-H3K9me3 peptide binding; further: nearly all actives have a fitted effect of over 70% in size
Target sequence (P83916 whole entry, looked up): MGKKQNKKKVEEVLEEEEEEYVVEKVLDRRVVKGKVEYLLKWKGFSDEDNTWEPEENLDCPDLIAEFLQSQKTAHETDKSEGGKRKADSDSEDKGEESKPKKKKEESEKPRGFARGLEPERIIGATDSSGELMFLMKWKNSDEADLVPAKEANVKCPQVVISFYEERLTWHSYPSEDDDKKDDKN
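AlphaScreen: HP1-beta (50 nM) preformed 30 min with biotin-H3(1-18)K9me3 peptide (50 nM) in PBS pH 7.4, 0.01% Tween-20. Compound added for 30 min at RT, then streptavidin donor/nickel chelate acceptor beads (10 ug/mL) for 30 min.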
PLK1 PBD block = PLK1 (human) polo-box domain binding inhibition; 360,000 compounds, 2.8% hits; Potency, µM, usual class: inhibitors; Plk1 PBD binding of FITC phosphopeptide, fluorescence polarization; P53350; AID 720504; further: series mostly up to about 57 µM; nearly all actives have a fitted effect of over 65% in size
G9a inh = blocks human histone lysine methyltransferase G9a | G9a H3K9 monomethylation, AlphaScreen, 2 h | Potency, µM (titrated, usually from 102 µM), hits mostly inhibitors | AID 504332 | Q96KQ7 | 350,000 compounds, 8.8% hits; further: nearly all actives have a fitted effect of over 75% in size
Target sequence (Q96KQ7 913-1193 limits assumed): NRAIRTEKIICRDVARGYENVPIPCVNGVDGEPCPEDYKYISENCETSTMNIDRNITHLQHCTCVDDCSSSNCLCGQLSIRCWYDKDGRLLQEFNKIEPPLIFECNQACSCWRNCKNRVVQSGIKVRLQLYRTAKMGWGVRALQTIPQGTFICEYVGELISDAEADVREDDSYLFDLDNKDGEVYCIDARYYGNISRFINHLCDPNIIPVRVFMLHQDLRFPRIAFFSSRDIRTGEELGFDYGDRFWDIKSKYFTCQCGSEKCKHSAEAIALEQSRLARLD
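Step 1: enzyme (final 20 nM) with compound, 15 min RT. Step 2: substrate peptide 500 nM and SAM 20 uM, 2 h RT. Step 3: anti-H3K9me1 antibody and AlphaScreen beads, 10 min, then plate read.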
A number is an active result; n = inactive; u = inconclusive; x = no result given; ! = not active in a repeat; [ ] = dose if it differs, or a comment. The call rests on the fitted dose curve; in most records, active means well fitted curve in the direction sought with a large enough effect; inconclusive means small, poorly fitted or top-dose-only effect, or another doubt; inactive means no such curve, though single readings can be large; an effect the other way counts as inactive or inconclusive.

SMILES | Sfp inh | JMJD2A Tudor | BAZ2B inh | HP1b binding inh | PLK1 PBD block | G9a inh
Cc1ccc2nc(NCc3ccccc3)c3nnnn3c2c1 | x | n | u | n | x | n
CCCCOc1ccc(C(=O)NCC(=O)N2CCN(C/C=C/c3ccccc3)CC2)cc1 | x | x | x | x | n | x
COc1ccc(N2CCN(C3CCCN(Cc4cccc(OC)c4)C3)CC2)cc1 (centres undefined) | n | n | n | n | n | u
Cc1ccc(C)c(Nc2cc(C)nc3ccccc23)c1 | x | n | x | n | n | x
COc1ccc(NC(=S)Nc2ccc(C)c(S(=O)(=O)N3CCCCC3)c2)cc1 | n | x | n | x | x | n
O=c1cc(CN2CCN(Cc3ccccc3)CC2)c2cc(Cl)ccc2o1 | n | n | n | n | n | 44.7µM
CN(C)CCCN1C(=O)C(O)=C(C(=O)c2cccs2)C1c1cccc([N+](=O)[O-])c1 (centres undefined) | n | x | n | x | x | n
NC(=O)[C@@H]1CCCCNc2c(I)cc([N+](=O)[O-])cc2C(=O)N[C@@H](CCC(=O)O)C(=O)N[C@@H](CO)C(=O)N1 | n | n | n | n | n | 39.8µM
CC(C)c1ccc(Nc2c([N+](=O)[O-])c(=O)n(C)c3ccccc23)cc1 | n | u | u | n | n | u
CC(=O)N1CCN(S(=O)(=O)c2ccc(F)c(Cl)c2)CC1 | n | n | x | n | n | n
O=C(/C=C/c1cccc(Cl)c1)NCCc1ccccc1 | 20µM | n | n | n | n | n
COc1ccc(OC)c(Nc2nc(-c3sc(C)nc3C)cs2)c1 | u | 40µM | 32µM | u | n | 50µM
O=C(NCc1ccc(F)cc1)c1ccc(CS(=O)Cc2ccccc2Cl)o1 (centres undefined) | n | n | n | n | n | n
O=C(Oc1ccc(C(=S)N2CCOCC2)cc1)c1cccc([N+](=O)[O-])c1 | u | n | n | n | u | 22µM
CCOC(=O)c1cc(S(=O)(=O)N2CCN(c3cccc(C)c3)C(C)C2)[nH]n1 (centres undefined) | x | u | u | n | x | 14µM
CSC(SC)=C(C#N)C(=O)c1ccccc1 | 7.9µM | n | n | n | 11µM | 50µM
C(=N\Nc1nc2ccccc2[nH]1)/c1cccc2cccnc12 | n | 14.1µM | 7.08µM | n | n | x
CC(C)N(C(=O)CSc1nnc(Cn2nnc3ccccc32)n1C)C(C)C | n | n | n | n | n | n[12.7 µM]
Cc1ccc(S(=O)(=O)/N=C2/NC(=O)/C(=C/c3cc([N+](=O)[O-])ccc3O)S2)cc1 | n | n | n | n | n | 11.2µM
CN(C)c1ccc(/C=C2\C(=N)N3N=C(CC(=O)N4CCCCC4)SC3=NC2=O)cc1 | n | u | u | n | n | n
Cc1ccc(N(CCC(=O)O)S(=O)(=O)c2ccc(C)cc2)cc1 | n | n | n | n | n | n
O=C(NCc1ccccc1Cl)C1CCCN(C(=O)c2cnn(-c3ccccc3)c2-n2cccc2)C1 (centres undefined) | x | n | n | n | x | n
COC(=O)c1cc2oc3ccccc3c2n1Cc1ccccn1 | 40µM | n | n | n | n | n
O=C(CSc1nc2c([nH]c3ccccc32)c(=O)n1-c1ccc(Cl)cc1)NCC1CCCO1 (centres undefined) | x | n | n | n | x | n
CCSc1ncc(Cl)c(C(=O)Nc2sc3c(c2C(=O)NCc2cccnc2)CCCC3)n1 | n | 100µM | n | n | n | n
SMILES | Sfp inh | JMJD2A Tudor | BAZ2B inh | HP1b binding inh | PLK1 PBD block | G9a inh
COc1ccccc1CNC(=O)COc1ccc(S(=O)(=O)N2CCOCC2)cc1C | n | n | n | n | n | n
COc1ccccc1CNC(=O)N/C=C/c1ccc(Cl)cc1 | n | n | n | n | u | 31.6µM
O=c1c2ccccc2nc2n1CCC2 | u | 14.1µM | 14.1µM | n | n | n[0.501 µM]
COc1ccc(CCNCC(C)c2ccccc2)cc1 (centres undefined) | n | 7.94µM | u | n | n | 44.7µM
O=C(COc1ccc(F)cc1)OCc1cc(=O)n2nc(-c3cccs3)sc2n1 | x | n | u | n | x | n
CCOC(=O)CC1=NN(c2ccccc2)C(=O)/C1=C\c1ccc(N(C)C)cc1 | n | 10µM | 5.6µM | u | u | 4.5µM
COc1ccccc1OC[C@H](O)COC(N)=O | n | x | x | x | x | n[21.5 µM]
CCCCc1ccc(NS(=O)(=O)c2ccc(N3CCCCS3(=O)=O)cc2)cc1 | x | n | n | n | x | n[12.7 µM]
CCOC(=O)CSC1=Nc2ccccc2C2=NC(CCC(=O)NCc3ccc(OC)cc3)C(=O)N12 (centres undefined) | x | n | n | n | x | n
COc1cc(CNn2cn[nH]c2=S)cc(Cl)c1OCc1ccc(F)cc1 | n | n | n | n | n | 5.6µM
CCn1c(=N)n(CCOc2ccc(Br)cc2)c2ccccc21 | x | n | n | n | x | n
CCOc1ccc(C(=O)N2CCN(Cc3cc(=O)n4nc(-c5ccccc5Cl)sc4n3)CC2)cc1 | x | n | n | n | x | n
Cc1ccc2c(c1)c1cccc3c1n2CCN3CCC(N)=O | n | 50µM | 40µM | u | n | u
NC(=S)N/N=C\c1c2ccccc2cc2ccccc12 | n | n | n | n | u | 7.1µM
CCOC(=O)C1(CCc2ccccc2)CCN(C(=O)C2CCCO2)CC1 (centres undefined) | n | n | n | n | n | n
CCC(C)(C)C1CCc2c(sc(N)c2C(N)=O)C1 (centres undefined) | n | u | u | n | n | u
O=[N+]([O-])c1ccc(Cl)c(CN2CCC(O)CC2)c1 | 50.1µM | 10µM | 56.2µM | 44.7µM | n | 7.94µM
CCCN1C(=O)/C(=C\C=C2\N(CC)c3ccccc3C2(C)C)SC1=S | n | 8.91µM | 3.55µM | u | u | x
COc1ccccc1NS(=O)(=O)c1cc2c(cc1Cl)NC(=O)CO2 | x | u | u | n | x | u
CCc1nn(CC(=O)NC(C)CCc2ccccc2)c(=O)c2cc3cc(F)ccc3n12 (centres undefined) | n | n | u | n | n | 50µM!
S=c1[nH]c2cnc(Cl)nc2[nH]1 | x | 40µM | x | n | 24µM | x
COc1ccc(OC)c2c(=O)cc(C(=O)O)[nH]c12 | n | 79µM | u | n | n | 25µM
CCOc1ccc(NC(=O)c2ccc3[nH]c(C)cc(=O)c3c2)cc1 | x | n | n | n | x | u
Cc1ccc(-c2noc(C3CCCN(C(=O)c4ccccc4Br)C3)n2)o1 (centres undefined) | n | n | n | n | n | 25µM
O=[N+]([O-])c1cc(/C=N/Nc2nc3ccccc3[nH]2)c(O)cc1O | n | 28.2µM | 20µM | u | u | 50.1µM
